In ChEMBL document CHEMBL4808148, “HDAC6 screening dataset using tau-based substrate in an enzymatic assay yields selective inhibitors and activators” (2021):
The whole screen tested about 5,600 compounds, of which about 390 (7%) showed an effect of 50% or more. The sample holds strong results, similar compounds and a random draw of the others, so the mix is not that of the screen.

Target: T1, Protein deacetylase HDAC6 (Homo sapiens) (UniProt Q9UBN7)
T1 sequence (whole entry): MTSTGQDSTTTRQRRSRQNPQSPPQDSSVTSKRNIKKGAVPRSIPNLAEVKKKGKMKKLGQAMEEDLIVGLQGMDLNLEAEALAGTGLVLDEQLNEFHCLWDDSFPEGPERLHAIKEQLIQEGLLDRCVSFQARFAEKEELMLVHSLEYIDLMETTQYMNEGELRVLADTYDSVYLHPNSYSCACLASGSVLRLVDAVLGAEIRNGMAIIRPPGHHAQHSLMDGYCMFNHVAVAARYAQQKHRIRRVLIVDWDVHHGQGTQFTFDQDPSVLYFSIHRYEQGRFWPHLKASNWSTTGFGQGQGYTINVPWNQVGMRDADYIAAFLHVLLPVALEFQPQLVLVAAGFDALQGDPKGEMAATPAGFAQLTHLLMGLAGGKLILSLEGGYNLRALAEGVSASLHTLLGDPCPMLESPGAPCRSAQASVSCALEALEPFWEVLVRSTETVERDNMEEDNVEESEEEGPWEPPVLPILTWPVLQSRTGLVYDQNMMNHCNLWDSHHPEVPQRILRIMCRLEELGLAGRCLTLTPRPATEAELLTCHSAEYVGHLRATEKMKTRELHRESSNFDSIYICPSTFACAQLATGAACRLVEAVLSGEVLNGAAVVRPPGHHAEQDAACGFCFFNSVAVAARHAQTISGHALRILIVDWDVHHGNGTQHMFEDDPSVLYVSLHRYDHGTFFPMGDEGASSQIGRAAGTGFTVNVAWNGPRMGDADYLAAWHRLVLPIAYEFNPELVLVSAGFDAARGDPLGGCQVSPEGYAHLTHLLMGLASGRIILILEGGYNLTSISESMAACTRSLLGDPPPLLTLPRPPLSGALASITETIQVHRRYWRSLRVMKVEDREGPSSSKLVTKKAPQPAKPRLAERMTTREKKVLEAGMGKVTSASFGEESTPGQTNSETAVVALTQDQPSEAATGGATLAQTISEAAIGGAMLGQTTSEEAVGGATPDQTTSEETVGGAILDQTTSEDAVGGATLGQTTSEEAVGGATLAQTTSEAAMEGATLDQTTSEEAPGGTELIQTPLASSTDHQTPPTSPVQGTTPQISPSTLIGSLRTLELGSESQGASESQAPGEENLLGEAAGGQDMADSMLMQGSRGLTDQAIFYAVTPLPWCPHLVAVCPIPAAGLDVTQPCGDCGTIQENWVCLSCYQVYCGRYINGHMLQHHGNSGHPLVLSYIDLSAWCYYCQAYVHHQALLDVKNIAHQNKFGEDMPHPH
Details: at 10 µM

Structure (SMILES)	inhibition [%]
CN(C)c1ccc(C(=C2C=CC(=[N+](C)C)C=C2)c2ccc(N(C)C)cc2)cc1	79.1
C[N+]1(CCCCC[N+]2(C)CCCC2)CCCC1	1.14
c1ccc2sc(SN3CCOCC3)nc2c1	58.2
O=C(O)c1cccnc1C(=O)O	-0.23
COc1cc(NC(=O)Nc2cccc(CNC(=O)O[C@H]3CCOC3)c2)ccc1-c1cnco1	38.8
Cn1cc(C2=C(c3cn(CCCSC(=N)N)c4ccccc34)C(=O)NC2=O)c2ccccc21	-2.47
COc1cc2nc(C3CC3)nc(N3CCN(c4ccccc4OC)CC3)c2cc1OC	89.3
Cc1c(C)c2c(c(C)c1O)C[C@@](C)(CCC[C@H](C)CCC[C@H](C)CCCC(C)C)OC2	18.1
NC(=O)c1cccnc1	2.11
Nc1nc(N)c2nc(-c3ccccc3)c(N)nc2n1	19.4
Nc1ccncc1N	42.8
Cc1csc(S(=O)(=O)N(CC(C)C)c2cc3c(cc2OCc2ccc(C(=O)O)cc2)CCC3)n1	1.78
CCOc1ccc(-n2c(C(C)N(Cc3cccnc3)C(=O)Cc3ccc(F)c(C(F)(F)F)c3)nc3ncccc3c2=O)cc1 (racemic)	-3.08
CCCCCCCC/C=C\CCCCCCCC(=O)NCCc1ccc(O)c(O)c1	29.4
CC(C)[C@@H]1CC[C@@H](C)C[C@H]1O	2.89
Cc1[nH]c(/C=C2\C(=O)Nc3ccccc32)c(C)c1CCC(=O)O	30.1
Cc1ccc(/C(=C\CN2CCCC2)c2cccc(/C=C/C(=O)O)n2)cc1	-6.81
CC/C(=C(/CC)c1ccc(O)cc1)c1ccc(O)cc1	19.4
CN(C)/C=N/c1c(I)cc(I)c(CCC(=O)O)c1I	6.5
Cc1coc2c1C(=O)C(=O)c1c-2ccc2c(C)cccc12	93.9
Cc1c(Nc2ncccc2C(=O)O)cccc1C(F)(F)F	89.7
Nc1cccc2c(=O)[nH][nH]c(=O)c12	35.2
Cn1ncc(Cl)c1-c1cc(C(=O)N[C@H](CN)Cc2cccc(F)c2)sc1Cl	-7.69
COC(=O)Nc1ccc(-c2nc(N3CCOCC3)c3cnn(C4CCN(C(=O)OC)CC4)c3n2)cc1	21.1
Cc1csc(-c2nnc(Nc3ccc(Oc4ncccc4-c4ccnc(N)n4)cc3)c3ccccc23)c1	72.1
COC(=O)/C=C/c1cccc(N(Cc2ccc(-c3ccc(N(C)C)cc3)cc2)C(=O)C2CCCCC2)c1	-3.18
CCOc1nc2cccc(C(=O)O)c2n1Cc1ccc(-c2ccccc2-c2nnn[nH]2)cc1	-9.37

Structure (SMILES)	inhibition [%]
O=C(/C=C/c1ccc(O)c(O)c1)OCCc1ccccc1	80.7
Cn1cc(-c2ccncc2)c(-c2ccc(OCc3ccc4ccccc4n3)cc2)n1	4.18
Clc1cccc(-n2nnnc2NCc2ccccc2Oc2ccccn2)c1Cl	0.62
O=C(Nc1ccc2c(O)cc(S(=O)(=O)O)cc2c1)Nc1ccc2c(O)cc(S(=O)(=O)O)cc2c1	45.9
COc1ccc([C@@H]2CC(=O)c3c(O)cc(O[C@@H]4O[C@H](CO[C@@H]5O[C@@H](C)[C@H](O)[C@@H](O)[C@H]5O)[C@@H](O)[C@H](O)[C@H]4O)cc3O2)cc1O	14.3
COc1ccccc1OCC(O)CO (stereo not drawn)	-8.39
COc1cc(C(=O)O)ccc1NC(=O)[C@@H]1N[C@@H](CC(C)(C)C)[C@](C#N)(c2ccc(Cl)cc2F)[C@H]1c1cccc(Cl)c1F	11.2
CC(C)C[C@H](N)C(=O)O	5.48
CC(=C\c1ccc(Cl)cc1)/C(C)=N/O	2.85
O=C1c2ccccc2C(=O)C1c1ccc(Cl)cc1	18.6
CN1CCN(CCCN2c3ccccc3Sc3ccc(S(=O)(=O)N(C)C)cc32)CC1	-2.89
COc1cc(NC(=O)c2ccc(-c3ccc(Cl)cc3)o2)cc(OC)c1	1.11
Cc1ccc([N+](=O)[O-])cc1S(=O)(=O)N(C)C	6.18
CC(=O)O[C@]1(C(C)=O)CC[C@H]2[C@@H]3CCC4=CC(=O)CCC4=C3[C@@H](c3ccc(N(C)C)cc3)C[C@@]21C	7.8
C[C@H](NC(=O)/C(C#N)=C/c1ccc(O)c(O)c1)c1ccccc1	30.1
Cc1ncc(C[n+]2csc(CCO)c2C)c(N)n1	53
C#C[C@]1(O)CC[C@H]2[C@@H]3CCC4=CC(=O)CC[C@@H]4[C@H]3CC[C@@]21CC	-8.51
COc1cc(N)c(Cl)cc1C(=O)OCCN1CCCCC1	6.86
Cc1ccc2c(c1CCC(=O)O)CC[C@@H](NS(=O)(=O)c1ccc(Cl)cc1)C2	-3.38
NCCNc1ccc(NCCN)c2c1C(=O)c1ccncc1C2=O	98.7
NS(=O)(=O)c1cc2c(cc1Cl)N=C(CSCc1ccccc1)NS2(=O)=O	78.4
OCc1cc([C@@H](O)CNCCCCCCOCCOCc2c(Cl)cccc2Cl)ccc1O	59.3
COc1cc(OC)cc(C(=O)NNC(=O)Nc2cccc3ccccc23)c1	9.39
CC(=O)N[C@@H](CSC/C=C(\C)CC/C=C(\C)CCC=C(C)C)C(=O)O	19.5
O=C(OC(C(F)(F)F)C(F)(F)F)N1CCN(Cc2cccc(Oc3ccccc3)c2)CC1	-8.39
COc1cc(C2Oc3ccc(C4Oc5cc(O)cc(O)c5C(=O)C4O)cc3OC2CO)ccc1O (stereo not drawn)	-5.75
